# Legend:
# Experiment in all cases: DAPPL (digital affinity profiling via proximity ligation, sequencing); 10 mM Tris-HCl pH 7.5, 50 mM NaCl, 1 mM DTT, 4% glycerol, room temperature, 30 min; GST-TFs on glutathione beads, 16-mer random dsDNA library, 0.1% formaldehyde crosslink after washing; high values mean tight binding
# FLI1 = biological target: T1, FLI1 (Homo sapiens, UniProt Q01543 1-452); details: protein: recombinant; tags: N-terminal GST; dsDNA, one strand shown
# T1 sequence: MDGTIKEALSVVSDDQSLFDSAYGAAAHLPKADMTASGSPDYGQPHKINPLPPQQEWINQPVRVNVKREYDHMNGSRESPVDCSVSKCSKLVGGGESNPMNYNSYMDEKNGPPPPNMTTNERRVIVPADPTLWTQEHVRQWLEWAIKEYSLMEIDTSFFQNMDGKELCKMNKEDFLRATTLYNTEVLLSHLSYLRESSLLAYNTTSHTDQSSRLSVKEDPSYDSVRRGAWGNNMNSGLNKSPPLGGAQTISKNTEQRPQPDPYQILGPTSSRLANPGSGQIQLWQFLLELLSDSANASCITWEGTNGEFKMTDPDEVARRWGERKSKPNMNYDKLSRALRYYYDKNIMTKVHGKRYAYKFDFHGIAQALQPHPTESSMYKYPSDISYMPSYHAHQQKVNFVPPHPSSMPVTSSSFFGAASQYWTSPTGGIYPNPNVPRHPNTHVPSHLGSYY
# In short: (§1)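 Human transcription factors were made in yeast as GST fusions, captured on glutathione beads and barcoded with DNA. With a tag-only sample included, the pool was incubated with 200 nmole of a random double-stranded 16-mer DNA library in Tris/NaCl/DTT/glycerol buffer at room temperature for 30 min, then crosslinked with 0.1% formaldehyde after washing, ligated by proximity, amplified and sequenced. For binding signal, each hexamer's read frequency for a factor is divided by its frequency for the tag-only sample.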
# ELK1 = biological target: T2, ELK1 (Homo sapiens, UniProt P19419 1-428); details: protein: recombinant; tags: N-terminal GST; dsDNA, one strand shown
# T2 sequence: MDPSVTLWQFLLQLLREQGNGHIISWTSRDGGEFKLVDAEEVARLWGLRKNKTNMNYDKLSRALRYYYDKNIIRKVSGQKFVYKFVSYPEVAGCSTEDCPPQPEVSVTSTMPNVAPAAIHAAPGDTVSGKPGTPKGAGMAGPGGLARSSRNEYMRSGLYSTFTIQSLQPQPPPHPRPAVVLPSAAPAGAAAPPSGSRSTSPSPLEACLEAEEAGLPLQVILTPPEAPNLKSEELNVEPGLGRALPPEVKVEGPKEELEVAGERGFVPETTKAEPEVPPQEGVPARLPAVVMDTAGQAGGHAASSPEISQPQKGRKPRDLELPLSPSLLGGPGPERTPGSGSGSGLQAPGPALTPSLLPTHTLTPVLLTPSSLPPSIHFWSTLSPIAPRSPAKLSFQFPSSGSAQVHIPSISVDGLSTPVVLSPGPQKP
# In short: as §1
# GABPA = biological target: T3, GABPA (Homo sapiens, UniProt Q06546 1-454); details: protein: recombinant; tags: N-terminal GST; dsDNA, one strand shown
# T3 sequence: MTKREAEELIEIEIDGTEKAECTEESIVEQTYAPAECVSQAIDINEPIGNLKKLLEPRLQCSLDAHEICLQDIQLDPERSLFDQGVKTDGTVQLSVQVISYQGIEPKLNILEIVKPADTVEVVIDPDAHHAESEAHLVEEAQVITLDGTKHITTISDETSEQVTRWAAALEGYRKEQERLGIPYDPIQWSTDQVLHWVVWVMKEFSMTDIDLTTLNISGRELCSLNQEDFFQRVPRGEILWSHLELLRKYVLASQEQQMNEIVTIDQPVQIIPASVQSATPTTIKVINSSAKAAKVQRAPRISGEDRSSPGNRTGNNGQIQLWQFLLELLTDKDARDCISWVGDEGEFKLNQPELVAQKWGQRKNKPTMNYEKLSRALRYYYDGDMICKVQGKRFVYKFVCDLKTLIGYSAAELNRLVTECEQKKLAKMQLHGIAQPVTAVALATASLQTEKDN
# In short: as §1
# ERG = biological target: T4, ERG (Homo sapiens, UniProt P11308 1-479); details: protein: recombinant; tags: N-terminal GST; dsDNA, one strand shown
# T4 sequence: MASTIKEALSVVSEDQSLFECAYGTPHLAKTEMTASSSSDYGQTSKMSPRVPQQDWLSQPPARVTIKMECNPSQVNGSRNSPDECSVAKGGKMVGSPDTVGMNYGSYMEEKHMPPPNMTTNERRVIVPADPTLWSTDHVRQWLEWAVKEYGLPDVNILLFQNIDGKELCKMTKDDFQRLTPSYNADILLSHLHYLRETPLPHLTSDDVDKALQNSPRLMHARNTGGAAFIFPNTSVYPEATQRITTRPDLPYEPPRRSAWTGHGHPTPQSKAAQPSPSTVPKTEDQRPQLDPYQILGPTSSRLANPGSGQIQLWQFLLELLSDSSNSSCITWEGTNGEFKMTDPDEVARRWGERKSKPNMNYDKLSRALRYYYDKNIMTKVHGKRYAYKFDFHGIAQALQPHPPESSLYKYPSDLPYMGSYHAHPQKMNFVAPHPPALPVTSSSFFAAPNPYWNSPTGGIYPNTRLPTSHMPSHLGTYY
# In short: as §1
# ELF1 = ELF1 (Homo sapiens, UniProt P32519 1-619); details: protein: recombinant; tags: N-terminal GST; dsDNA, one strand shown
# ELF1, sequence (P32519 whole entry): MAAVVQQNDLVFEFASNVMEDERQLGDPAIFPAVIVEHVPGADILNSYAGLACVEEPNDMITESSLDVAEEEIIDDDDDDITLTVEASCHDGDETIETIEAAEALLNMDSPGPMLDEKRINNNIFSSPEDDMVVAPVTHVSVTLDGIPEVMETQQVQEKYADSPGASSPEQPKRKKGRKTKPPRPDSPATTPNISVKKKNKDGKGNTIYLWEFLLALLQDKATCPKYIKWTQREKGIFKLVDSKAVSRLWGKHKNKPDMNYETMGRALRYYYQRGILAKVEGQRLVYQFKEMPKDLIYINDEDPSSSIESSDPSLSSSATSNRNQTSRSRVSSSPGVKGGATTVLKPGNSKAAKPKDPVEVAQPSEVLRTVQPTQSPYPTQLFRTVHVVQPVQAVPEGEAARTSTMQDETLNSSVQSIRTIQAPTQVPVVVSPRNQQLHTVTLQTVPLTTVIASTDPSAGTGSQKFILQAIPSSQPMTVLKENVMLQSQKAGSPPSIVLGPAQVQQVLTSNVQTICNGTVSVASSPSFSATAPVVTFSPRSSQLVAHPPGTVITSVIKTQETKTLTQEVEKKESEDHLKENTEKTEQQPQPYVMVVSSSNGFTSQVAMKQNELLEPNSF
# In short: as §1
# EHF = biological target: T5, EHF (Homo sapiens, UniProt Q9NZC4 1-300); details: protein: recombinant; tags: N-terminal GST; dsDNA, one strand shown
# T5 sequence: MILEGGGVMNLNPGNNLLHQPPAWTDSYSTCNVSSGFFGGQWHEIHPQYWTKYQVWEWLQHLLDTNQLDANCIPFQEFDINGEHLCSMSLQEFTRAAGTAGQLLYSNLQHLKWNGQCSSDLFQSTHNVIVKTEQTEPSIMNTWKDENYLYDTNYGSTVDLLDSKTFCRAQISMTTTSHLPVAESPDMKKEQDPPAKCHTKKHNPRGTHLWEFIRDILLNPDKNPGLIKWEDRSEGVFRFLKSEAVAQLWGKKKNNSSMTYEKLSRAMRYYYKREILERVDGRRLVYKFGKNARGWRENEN
# In short: as §1
# SPI1 = SPI1 (Homo sapiens, UniProt P17947 1-270); details: protein: recombinant; tags: N-terminal GST; dsDNA, one strand shown
# In short: as §1
# SPIB = SPIB (Homo sapiens, UniProt Q01892 1-262); details: protein: recombinant; tags: N-terminal GST; dsDNA, one strand shown
# SPIB, sequence (Q01892 whole entry): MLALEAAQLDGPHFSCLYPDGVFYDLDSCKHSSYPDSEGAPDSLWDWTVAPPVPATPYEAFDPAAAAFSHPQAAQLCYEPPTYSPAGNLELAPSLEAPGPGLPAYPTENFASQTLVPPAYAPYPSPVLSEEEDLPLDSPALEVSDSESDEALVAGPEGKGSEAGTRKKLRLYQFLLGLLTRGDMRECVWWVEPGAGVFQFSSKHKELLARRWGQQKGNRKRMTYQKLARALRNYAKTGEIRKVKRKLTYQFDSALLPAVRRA
# In short: as §1
# ELK3 = biological target: T6, ELK3 (Homo sapiens, UniProt P41970 1-407); details: protein: recombinant; tags: N-terminal GST; dsDNA, one strand shown
# T6 sequence: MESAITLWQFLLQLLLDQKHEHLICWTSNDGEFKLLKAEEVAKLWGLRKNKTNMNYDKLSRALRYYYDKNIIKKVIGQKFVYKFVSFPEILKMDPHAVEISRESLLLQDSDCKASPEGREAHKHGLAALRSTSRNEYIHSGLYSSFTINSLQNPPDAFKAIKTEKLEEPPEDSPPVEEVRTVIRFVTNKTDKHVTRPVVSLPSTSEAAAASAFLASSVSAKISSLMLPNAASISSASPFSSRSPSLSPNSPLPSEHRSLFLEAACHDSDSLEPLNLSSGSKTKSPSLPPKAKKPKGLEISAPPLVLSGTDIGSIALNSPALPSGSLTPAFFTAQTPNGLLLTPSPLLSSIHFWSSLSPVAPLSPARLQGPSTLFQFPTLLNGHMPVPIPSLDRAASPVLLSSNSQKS
# In short: as §1
# FEV = biological target: T7, FEV (Homo sapiens, UniProt Q99581 1-238); details: protein: recombinant; tags: N-terminal GST; dsDNA, one strand shown
# T7 sequence: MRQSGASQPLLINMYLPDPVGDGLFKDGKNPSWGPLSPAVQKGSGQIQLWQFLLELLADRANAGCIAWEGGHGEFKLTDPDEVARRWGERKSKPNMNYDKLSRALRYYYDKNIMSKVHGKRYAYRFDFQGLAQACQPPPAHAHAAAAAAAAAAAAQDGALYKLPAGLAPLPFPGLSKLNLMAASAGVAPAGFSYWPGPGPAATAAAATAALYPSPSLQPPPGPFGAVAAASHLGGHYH
# In short: as §1
# ETV5 = ETV5 (Homo sapiens, UniProt P41161 1-510); details: protein: recombinant; tags: N-terminal GST; dsDNA, one strand shown
# ETV5, sequence (P41161 whole entry): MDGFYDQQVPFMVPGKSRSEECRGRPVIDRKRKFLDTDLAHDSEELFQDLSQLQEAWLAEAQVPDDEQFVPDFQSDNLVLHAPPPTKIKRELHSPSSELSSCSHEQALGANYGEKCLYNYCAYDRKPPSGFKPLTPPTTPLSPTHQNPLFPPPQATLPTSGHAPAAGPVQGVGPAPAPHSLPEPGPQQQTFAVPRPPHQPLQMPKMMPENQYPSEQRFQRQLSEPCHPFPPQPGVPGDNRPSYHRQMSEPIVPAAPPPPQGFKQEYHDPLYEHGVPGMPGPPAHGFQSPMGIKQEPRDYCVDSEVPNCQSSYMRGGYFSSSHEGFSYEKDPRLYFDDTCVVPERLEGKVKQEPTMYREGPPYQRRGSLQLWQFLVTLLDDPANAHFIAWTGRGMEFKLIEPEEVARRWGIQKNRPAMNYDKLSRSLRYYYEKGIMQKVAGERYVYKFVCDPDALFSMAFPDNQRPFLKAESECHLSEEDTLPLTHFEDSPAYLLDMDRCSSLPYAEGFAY
# In short: as §1
# HSF1 = HSF1 (Homo sapiens, UniProt Q00613 1-529); details: protein: recombinant; tags: N-terminal GST; chain copies: 3; dsDNA, one strand shown
# HSF1, sequence (Q00613 whole entry): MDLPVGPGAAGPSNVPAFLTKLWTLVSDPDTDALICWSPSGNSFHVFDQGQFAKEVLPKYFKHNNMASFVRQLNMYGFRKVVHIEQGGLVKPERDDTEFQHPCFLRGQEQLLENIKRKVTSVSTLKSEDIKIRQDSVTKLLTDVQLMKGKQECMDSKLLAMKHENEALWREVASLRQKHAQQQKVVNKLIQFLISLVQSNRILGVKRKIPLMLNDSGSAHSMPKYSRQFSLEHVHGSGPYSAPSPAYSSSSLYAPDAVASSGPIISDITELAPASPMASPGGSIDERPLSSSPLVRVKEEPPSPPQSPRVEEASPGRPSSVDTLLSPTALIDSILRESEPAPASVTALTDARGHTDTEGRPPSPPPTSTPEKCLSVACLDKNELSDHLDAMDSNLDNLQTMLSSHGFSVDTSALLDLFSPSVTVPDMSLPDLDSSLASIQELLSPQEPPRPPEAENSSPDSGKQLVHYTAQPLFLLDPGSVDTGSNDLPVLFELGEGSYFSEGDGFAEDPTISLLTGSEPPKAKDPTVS
# In short: as §1
# SPIC = biological target: T8, SPIC (Homo sapiens, UniProt Q8N5J4 1-248); details: protein: recombinant; tags: N-terminal GST; dsDNA, one strand shown
# T8 sequence: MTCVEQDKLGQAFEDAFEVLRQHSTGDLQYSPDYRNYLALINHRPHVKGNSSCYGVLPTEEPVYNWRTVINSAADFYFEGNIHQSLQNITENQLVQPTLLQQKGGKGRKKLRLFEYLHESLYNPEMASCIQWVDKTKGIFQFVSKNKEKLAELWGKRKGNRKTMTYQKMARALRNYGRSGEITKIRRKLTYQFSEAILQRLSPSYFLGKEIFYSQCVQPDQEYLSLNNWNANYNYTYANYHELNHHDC
# In short: as §1
# ELF4 = ELF4 (Homo sapiens, UniProt Q99607 1-663); details: protein: recombinant; tags: N-terminal GST; dsDNA, one strand shown
# ELF4, sequence (Q99607 whole entry): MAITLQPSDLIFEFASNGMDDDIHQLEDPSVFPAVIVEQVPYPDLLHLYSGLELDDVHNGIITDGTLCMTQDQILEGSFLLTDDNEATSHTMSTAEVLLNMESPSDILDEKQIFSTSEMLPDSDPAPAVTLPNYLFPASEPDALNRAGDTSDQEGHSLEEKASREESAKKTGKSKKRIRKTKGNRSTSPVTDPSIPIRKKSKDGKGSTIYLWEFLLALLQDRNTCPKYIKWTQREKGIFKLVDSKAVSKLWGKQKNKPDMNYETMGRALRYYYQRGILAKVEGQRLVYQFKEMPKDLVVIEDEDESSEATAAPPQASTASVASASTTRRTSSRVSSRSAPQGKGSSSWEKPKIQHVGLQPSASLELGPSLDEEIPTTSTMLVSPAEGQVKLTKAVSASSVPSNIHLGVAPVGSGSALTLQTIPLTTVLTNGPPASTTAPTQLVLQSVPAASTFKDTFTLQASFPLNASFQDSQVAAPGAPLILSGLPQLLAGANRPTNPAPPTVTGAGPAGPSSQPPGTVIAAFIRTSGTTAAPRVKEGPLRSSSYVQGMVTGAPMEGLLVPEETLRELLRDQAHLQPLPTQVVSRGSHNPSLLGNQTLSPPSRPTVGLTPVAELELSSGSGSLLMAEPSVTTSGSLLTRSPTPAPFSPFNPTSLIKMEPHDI
# In short: as §1
# ELK4 = biological target: T9, ELK4 (Homo sapiens, UniProt P28324-2 1-405); details: protein: recombinant; tags: N-terminal GST; dsDNA, one strand shown
# T9 sequence: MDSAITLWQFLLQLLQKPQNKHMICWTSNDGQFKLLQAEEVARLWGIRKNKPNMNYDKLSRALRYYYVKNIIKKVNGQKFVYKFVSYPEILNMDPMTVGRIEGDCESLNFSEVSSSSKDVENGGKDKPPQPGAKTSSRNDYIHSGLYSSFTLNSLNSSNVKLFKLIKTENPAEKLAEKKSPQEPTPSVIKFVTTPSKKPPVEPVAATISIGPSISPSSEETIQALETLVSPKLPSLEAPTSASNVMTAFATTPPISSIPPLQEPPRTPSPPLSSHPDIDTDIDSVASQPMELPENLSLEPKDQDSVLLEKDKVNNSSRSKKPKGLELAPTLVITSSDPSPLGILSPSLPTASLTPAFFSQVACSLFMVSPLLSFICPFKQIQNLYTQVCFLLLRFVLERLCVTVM
# In short: as §1
# ETV2 = biological target: T10, ETV2 (Homo sapiens, UniProt O00321 1-342); details: protein: recombinant; tags: N-terminal GST; dsDNA, one strand shown
# T10 sequence: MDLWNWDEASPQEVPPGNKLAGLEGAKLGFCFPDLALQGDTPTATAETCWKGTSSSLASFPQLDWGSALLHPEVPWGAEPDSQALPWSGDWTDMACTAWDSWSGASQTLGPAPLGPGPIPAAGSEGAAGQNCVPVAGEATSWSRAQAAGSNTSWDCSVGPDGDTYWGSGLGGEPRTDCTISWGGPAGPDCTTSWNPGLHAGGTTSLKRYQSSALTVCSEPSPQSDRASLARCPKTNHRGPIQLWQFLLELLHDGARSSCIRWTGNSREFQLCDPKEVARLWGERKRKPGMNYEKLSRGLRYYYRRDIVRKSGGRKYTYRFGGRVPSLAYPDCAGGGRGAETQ
# In short: as §1
# ELF3 = biological target: T11, ELF3 (Homo sapiens, UniProt P78545 1-371); details: protein: recombinant; tags: N-terminal GST; dsDNA, one strand shown
# T11 sequence: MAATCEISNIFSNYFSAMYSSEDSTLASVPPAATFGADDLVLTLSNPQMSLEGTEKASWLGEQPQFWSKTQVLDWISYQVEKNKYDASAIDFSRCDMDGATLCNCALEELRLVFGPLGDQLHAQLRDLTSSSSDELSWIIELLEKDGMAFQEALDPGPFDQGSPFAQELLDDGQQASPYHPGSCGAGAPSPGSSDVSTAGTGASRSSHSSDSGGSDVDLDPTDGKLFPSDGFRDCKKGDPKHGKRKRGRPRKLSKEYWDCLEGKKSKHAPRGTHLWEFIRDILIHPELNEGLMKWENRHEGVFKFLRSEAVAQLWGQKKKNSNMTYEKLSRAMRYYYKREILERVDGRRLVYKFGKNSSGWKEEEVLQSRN
# In short: as §1
# CRX = CRX (Homo sapiens, UniProt O43186 1-299); details: protein: recombinant; tags: N-terminal GST; dsDNA, one strand shown
# CRX, sequence (O43186 whole entry): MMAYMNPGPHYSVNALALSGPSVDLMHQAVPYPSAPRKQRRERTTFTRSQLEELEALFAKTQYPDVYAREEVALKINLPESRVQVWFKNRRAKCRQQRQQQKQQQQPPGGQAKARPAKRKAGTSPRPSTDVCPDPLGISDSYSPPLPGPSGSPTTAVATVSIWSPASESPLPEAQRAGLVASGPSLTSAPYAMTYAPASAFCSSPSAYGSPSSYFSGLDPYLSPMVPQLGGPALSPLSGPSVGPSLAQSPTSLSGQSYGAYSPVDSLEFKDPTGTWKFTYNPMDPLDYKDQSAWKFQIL
# In short: as §1
# ETV1 = ETV1 (Homo sapiens, UniProt P50549 1-477); details: protein: recombinant; tags: N-terminal GST; dsDNA, one strand shown
# ETV1, sequence (P50549 whole entry): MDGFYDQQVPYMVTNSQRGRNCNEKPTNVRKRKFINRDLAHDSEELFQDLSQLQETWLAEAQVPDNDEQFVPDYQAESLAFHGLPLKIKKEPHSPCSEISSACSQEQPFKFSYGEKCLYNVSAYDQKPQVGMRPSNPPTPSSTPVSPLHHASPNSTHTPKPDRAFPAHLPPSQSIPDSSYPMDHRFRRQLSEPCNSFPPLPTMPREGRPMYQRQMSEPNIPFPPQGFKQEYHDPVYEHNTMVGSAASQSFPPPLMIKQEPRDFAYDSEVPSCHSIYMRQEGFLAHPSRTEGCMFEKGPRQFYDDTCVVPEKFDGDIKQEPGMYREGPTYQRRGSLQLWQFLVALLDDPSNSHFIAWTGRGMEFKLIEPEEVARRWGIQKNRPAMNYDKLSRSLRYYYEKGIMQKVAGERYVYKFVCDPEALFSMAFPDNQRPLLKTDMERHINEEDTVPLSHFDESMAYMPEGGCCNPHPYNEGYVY
# In short: as §1
sequence,measurement,setting,value
TTTCAA,binding signal,FLI1,"1.24 fold enrichment (6-mer frequency, TF over GST control)"
same,binding signal,ELK1,"1.23 fold enrichment (6-mer frequency, TF over GST control)"
same,binding signal,GABPA,"1.31 fold enrichment (6-mer frequency, TF over GST control)"
same,binding signal,ERG,"1.25 fold enrichment (6-mer frequency, TF over GST control)"
same,binding signal,ELF1,"1.3 fold enrichment (6-mer frequency, TF over GST control)"
same,binding signal,EHF,"1.3 fold enrichment (6-mer frequency, TF over GST control)"
same,binding signal,SPI1,"1.32 fold enrichment (6-mer frequency, TF over GST control)"
same,binding signal,SPIB,"1.37 fold enrichment (6-mer frequency, TF over GST control)"
same,binding signal,ELK3,"1.33 fold enrichment (6-mer frequency, TF over GST control)"
same,binding signal,FEV,"1.34 fold enrichment (6-mer frequency, TF over GST control)"
same,binding signal,ETV5,"1.29 fold enrichment (6-mer frequency, TF over GST control)"
same,binding signal,HSF1,"1.23 fold enrichment (6-mer frequency, TF over GST control)"
same,binding signal,SPIC,"1.33 fold enrichment (6-mer frequency, TF over GST control)"
same,binding signal,ELF4,"1.34 fold enrichment (6-mer frequency, TF over GST control)"
same,binding signal,ELK4,"1.29 fold enrichment (6-mer frequency, TF over GST control)"
same,binding signal,ETV2,"1.32 fold enrichment (6-mer frequency, TF over GST control)"
same,binding signal,ELF3,"1.33 fold enrichment (6-mer frequency, TF over GST control)"
same,binding signal,CRX,"1.34 fold enrichment (6-mer frequency, TF over GST control)"
same,binding signal,ETV1,"1.33 fold enrichment (6-mer frequency, TF over GST control)"

# Reference: publication PMC7862700, “An all-to-all approach to the identification of sequence-specific readers for epigenetic DNA modifications on cytosine”
